The results in this text go back to the supplement of paper PMC10646978.

± gives the standard deviation.

Details in all cases: modulator concentration 10 µM
Assay [1] deals with RAW-Dual (murine macrophage reporter line). In words: NF-kB reporter (SEAP) activity fold change vs agonist alone; higher = enhanced NF-kB activity. The method, boiled down: (§1)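 Overnight stimulation with a PRR agonist followed pre-incubation for 1 hour at 37 °C with compound at 10 μM final. This was done in RAW-Dual murine macrophage reporter cells seeded at 50 000 per well in 384-well plates. NF-κB (SEAP, QUANTI-Blue absorbance at 620 nm) and IRF (Lucia luciferase, QUANTI-Luc luminescence) were read from the supernatant. Each reporter's fold change relative to the mean agonist-only control on the same plate was averaged over replicate plates.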

For assay [2] the test system is unchanged. Briefly: IRF reporter (Lucia luciferase) activity fold change vs agonist alone; higher = enhanced IRF activity. In a few lines: as §1
The test system is the same in assay [3]. In words: viability score (confluency relative to resting cells, overnight) (fraction); higher = more viable, active = viable (0.7 or more). The method, boiled down:
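RAW-Dual macrophages in 384-well plates were treated overnight with compound at 10 μM final. IncuCyte imaging recorded confluency, and IncuCyte software built two confluency masks across every imaged well. The viability score expresses confluency relative to resting cells and was judged against a cutoff, which a compound met only if both masks exceeded 70% of resting cells.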

Setting [4] is: agonist: CpG ODN 1826 0.5 ug/mL.

As to `c1ccc2c(c1)Nc1ccccc1S2`, the results for the NF-kB reporter in assay [1] (setting [4]), in assay [1] (agonist: LPS 0.1 ug/mL) and in assay [1] (agonist: MPLA […]) were 1.02 ± 0.25, 0.934 ± 0.048 and 0.881 ± 0.11, respectively. The IRF reporter in assay [2] (agonist: 3'3'-cGAMP 10 ug/mL) was found to be 0.778 ± 0.026; in assay [2] (agonist: LPS 0.1 ug/mL), 1.31 ± 0.25; in assay [2] (agonist: MPLA […]), 1.32 ± 0.13. Further, the viability score in assay [3] was 0.939 (active).
Regarding `COc1cc2c(cc1O)CC1c3c(cc(O)c(OC)c3-2)CCN1C` (configuration not stated), the NF-kB reporter in assay [1] (setting [4]) was 0.916 ± 0.23; in assay [1] (agonist: LPS 0.1 ug/mL), 0.96 ± 0.078; in assay [1] (agonist: MPLA […]) it was 0.924 ± 0.092. Also, the IRF reporter in assay [2] (agonist: 3'3'-cGAMP 10 ug/mL) was 0.881 ± 0.03; in assay [2] (agonist: LPS 0.1 ug/mL) it was 1.17 ± 0.16; in assay [2] (agonist: MPLA […]), 1.12 ± 0.11. Also, the viability score in assay [3] was 0.999 (active).
For the molecule `CN1Cc2c(ccc3c2OCO3)C2C(O)Cc3cc4c(cc3C21)OCO4` (configuration not stated), the NF-kB reporter in assay [1] (setting [4]) was 1.75 ± 0.13; in assay [1] (agonist: LPS 0.1 ug/mL), 1.49 ± 0.12; in assay [1] (agonist: MPLA […]), 1.79 ± 0.19. Moreover, the IRF reporter is 0.269 ± 0.012 in assay [2] (agonist: 3'3'-cGAMP 10 ug/mL), 1.64 ± 0.22 in assay [2] (agonist: LPS 0.1 ug/mL) and 2 ± 0.38 in assay [2] (agonist: MPLA […]). Also, the viability score in assay [3] is 0.883 (active).
In the case of `Nc1ccncc1`, the NF-kB reporter in assay [1] (setting [4]) was 1 ± 0.24; in assay [1] (agonist: LPS 0.1 ug/mL), 1.03 ± 0.078; in assay [1] (agonist: MPLA […]) it was 0.879 ± 0.056. In addition, the IRF reporter in assay [2] (agonist: 3'3'-cGAMP 10 ug/mL) came to 0.514 ± 0.022; in assay [2] (agonist: LPS 0.1 ug/mL), 0.929 ± 0.11; in assay [2] (agonist: MPLA […]), 0.976 ± 0.25. Also, in assay [3], the viability score was 0.858 (active).
For `Cl.Clc1ccc(C(OCCN2CCCCC2)c2ccccc2)cc1` (configuration not stated), the NF-kB reporter is 0.656 ± 0.26 in assay [1] (setting [4]), 0.756 ± 0.051 in assay [1] (agonist: LPS 0.1 ug/mL) and 0.721 ± 0.049 in assay [1] (agonist: MPLA […]). Further, the IRF reporter in assay [2] (agonist: 3'3'-cGAMP 10 ug/mL) is 0.543 ± 0.023; in assay [2] (agonist: LPS 0.1 ug/mL), 1.25 ± 0.15; in assay [2] (agonist: MPLA […]), 1.24 ± 0.14. Moreover, the viability score in assay [3] was 0.652 (inactive).
`O=C1NC(=S)NC(=O)C1=Cc1ccc(OCc2ccc(F)cc2)c(Cl)c1`: the NF-kB reporter was determined as 0.918 ± 0.092 in assay [1] (setting [4]), 0.943 ± 0.064 in assay [1] (agonist: LPS 0.1 ug/mL) and 0.802 ± 0.05 in assay [1] (agonist: MPLA […]). Also, the IRF reporter came out at 0.765 ± 0.02 in assay [2] (agonist: 3'3'-cGAMP 10 ug/mL), 1.13 ± 0.095 in assay [2] (agonist: LPS 0.1 ug/mL) and 0.824 ± 0.14 in assay [2] (agonist: MPLA […]). Further, in assay [3], the viability score is 1.01 (active).
Turning to `CCOC(=O)c1ccccc1-c1ccc(C=C2C(=O)NC(=O)N(c3ccccc3C)C2=O)o1`, the NF-kB reporter in assay [1] (setting [4]) worked out at 0.727 ± 0.082; in assay [1] (agonist: LPS 0.1 ug/mL), 0.444 ± 0.025; in assay [1] (agonist: MPLA […]), 0.358 ± 0.051. The values for the IRF reporter in assay [2] (agonist: 3'3'-cGAMP 10 ug/mL), in assay [2] (agonist: LPS 0.1 ug/mL) and in assay [2] (agonist: MPLA […]) were 0.655 ± 0.023, 0.631 ± 0.096 and 0.321 ± 0.088, respectively. For the same molecule, in assay [3], the viability score was 0.0805 (inactive).
In the case of `CC(C)c1ccc2c(c1O)CCC1C3=C(CCC21C)C(=O)OC3` (configuration not stated), the NF-kB reporter in assay [1] (setting [4]) turned out to be 0.921 ± 0.072; in assay [1] (agonist: LPS 0.1 ug/mL) it was 0.815 ± 0.11; in assay [1] (agonist: MPLA […]), 0.986 ± 0.093. The IRF reporter worked out at 0.939 ± 0.029 in assay [2] (agonist: 3'3'-cGAMP 10 ug/mL), 1.11 ± 0.19 in assay [2] (agonist: LPS 0.1 ug/mL) and 1.23 ± 0.26 in assay [2] (agonist: MPLA […]). For the same molecule, in assay [3], the viability score was 1.03 (active).
As to `O=C(O)CCCc1ccc(N(CCCl)CCCl)cc1`, the NF-kB reporter in assay [1] (setting [4]) turned out to be 1.03 ± 0.17; in assay [1] (agonist: LPS 0.1 ug/mL), 1.03 ± 0.084; in assay [1] (agonist: MPLA […]), 1.11 ± 0.13. Besides, the IRF reporter amounted to 0.912 ± 0.027 in assay [2] (agonist: 3'3'-cGAMP 10 ug/mL), 1.29 ± 0.28 in assay [2] (agonist: LPS 0.1 ug/mL) and 1.08 ± 0.12 in assay [2] (agonist: MPLA […]). The viability score in assay [3] is 0.994 (active).
Take `O=C1NC(=O)C(=CNc2cccc(O)c2)C(=O)N1`: the NF-kB reporter is 0.859 ± 0.075 in assay [1] (setting [4]), 0.914 ± 0.053 in assay [1] (agonist: LPS 0.1 ug/mL) and 1.09 ± 0.13 in assay [1] (agonist: MPLA […]). The IRF reporter in assay [2] (agonist: 3'3'-cGAMP 10 ug/mL) came to 0.977 ± 0.062; in assay [2] (agonist: LPS 0.1 ug/mL), 1.43 ± 0.1; in assay [2] (agonist: MPLA […]) it was 1.6 ± 0.17. The viability score in assay [3] was 1.01 (active).
Consider `COc1ccc(N2C(=O)C(=Cc3ccc(OCc4ccc(F)cc4)c(OC)c3)C(=O)NC2=S)cc1`, for which the NF-kB reporter in assay [1] (setting [4]) was found to be 1.08 ± 0.11; in assay [1] (agonist: LPS 0.1 ug/mL), 1.04 ± 0.085; in assay [1] (agonist: MPLA […]), 0.932 ± 0.057. Moreover, the IRF reporter was 0.919 ± 0.042 in assay [2] (agonist: 3'3'-cGAMP 10 ug/mL), 1.02 ± 0.062 in assay [2] (agonist: LPS 0.1 ug/mL) and 1.05 ± 0.13 in assay [2] (agonist: MPLA […]). Further, the viability score in assay [3] is 1.01 (active).
